# Measured values taken from PubChem BioAssay (NCATS).
# Inconclusive results are not listed. Entries that show only a call come without a potency. Where a structure was tested more than once in an assay, its records may differ in their call. Activity calls are given as the source filed them. The call rests on the fitted dose curve; in most records, active means well fitted inhibition curve with a large enough effect; inconclusive means small, poorly fitted or top-dose-only effect; inactive means flat fitted curve, though single readings scatter.
# Key:
# Test in all cases: qHTS profiling for inhibitors of Plasmodium falciparum proliferation (AID 504749); further: nearly all actives have a fitted effect of over 60% in size
# Conditions in all cases: P. falciparum in erythrocytes, SYBR Green DNA, 72 h; series mostly up to 28.7 µM
# [1] = tested on: ATS95
# Method in brief: (§1)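 Readout was DNA-dye fluorescence from lysed cultures, ex 485/em 535 nm. Parasitized red cells had grown 72 h with compound; data scaled between 0.29 uM artemisinin and DMSO wells and corrected using vehicle-only plates.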
# [2] = tested on: C2A
# Method in brief: as §1
# [3] = tested on: CP185
# Method in brief: as §1
# [4] = tested on: CP191
# Method in brief: as §1
# [5] = tested on: CP192
# Method in brief: as §1
# [6] = tested on: CP194
# Method in brief: as §1
# [7] = tested on: CP201
# Method in brief: as §1
# [8] = tested on: CP203
# Method in brief: as §1
# [9] = tested on: CP211
# Method in brief: as §1
# [10] = tested on: CP215
# Method in brief: as §1
# Potency means the concentration at half of the fitted maximal effect.
Structure (SMILES),Potency [1],Potency [2],Potency [3],Potency [4],Potency [5],Potency [6],Potency [7],Potency [8],Potency [9],Potency [10]
O=C1C2CC=CCC2C(=O)N1SC(Cl)(Cl)Cl (stereo not drawn),inactive,inactive,inactive,inactive,inactive,inactive,inactive,inactive,inactive,inactive
CC(C)(C)c1cc(O)ccc1O,7.94 µM (active),4.47 µM (active),11.2 µM (active) and inactive,11.2 µM (active),inactive,16.9 µM (active) and inactive,inactive,15.1 µM (active),12 µM (active) and inactive,10.7 µM (active)
C[C@H]1CCC[C@H](O)CCCCCc2cc(O)cc(O)c2C(=O)O1,inactive,inactive,inactive,–,inactive,–,inactive,inactive,inactive,–
CNC(=O)OCC[N+](C)(C)C,inactive,inactive,inactive,inactive,inactive,inactive,inactive,inactive,–,inactive
O=C(NCNC(=O)NC1C(=O)NC(=O)N1CO)NC1C(=O)NC(=O)N1CO (stereo not drawn),inactive,inactive,inactive,inactive,inactive,inactive,inactive,inactive,inactive,inactive
CCC(=O)O[C@@](Cc1ccccc1)(c1ccccc1)[C@@H](C)CN(C)C,inactive,inactive,inactive,inactive,inactive,inactive,inactive,inactive,–,inactive
c1ccc(C2(N3CCCC3)CCCCC2)cc1,–,inactive,12.6 µM (active),11.2 µM (active),–,–,–,–,–,–
Clc1ccccc1Cl,inactive,inactive,inactive,inactive,inactive,inactive,inactive,inactive,inactive,inactive
CCCC(=O)OC(C(Cl)(Cl)Cl)P(=O)(OC)OC (stereo not drawn),–,inactive,inactive,inactive,inactive,inactive,inactive,inactive,–,–
CCCCCl,inactive,inactive,inactive,inactive,inactive,inactive,inactive,inactive,inactive,inactive
C[C@@H](Cc1ccccc1)NCCC(c1ccccc1)c1ccccc1,–,inactive,–,–,inactive,–,inactive,–,inactive,inactive
CN1CCCC(=C(c2cccs2)c2cccs2)C1,–,inactive,–,inactive,inactive,–,inactive,–,–,–
CN1[C@@H]2CC[C@H]1CC(OC1c3ccccc3CCc3ccccc31)C2 (stereo partly drawn),–,–,–,2.51 µM (active),inactive,–,inactive,–,–,inactive
CCC1(c2ccccc2)C(=O)NC(=O)NC1=O,inactive,inactive,inactive,inactive,–,inactive,inactive,inactive,inactive,inactive
OC(c1ccccc1)(c1ccccc1)C1CN2CCC1CC2 (stereo not drawn),inactive,inactive,inactive,–,inactive,inactive,inactive,inactive,inactive,–
Oc1cc(Cl)c(Cl)cc1Cl,inactive,inactive,inactive,inactive,inactive,inactive,inactive,–,inactive,inactive
[Cl-].[Cl-].[Hg+2],–,–,–,inactive,inactive,–,–,inactive,–,inactive
C/C(=C\c1csc(C)n1)[C@@H]1C[C@@H]2O[C@]2(C)CCC[C@H](C)[C@H](O)[C@@H](C)C(=O)C(C)(C)[C@@H](O)CC(=O)O1,0.0035 µM (active),0.0045 µM (active),0.002 µM (active),0.0028 µM (active),0.003 µM (active),0.0038 µM (active),–,0.0024 µM (active),0.003 µM (active),0.0038 µM (active)
N#CC1(N2CCCCC2)CCCCC1,inactive,inactive,inactive,inactive,inactive,inactive,inactive,inactive,inactive,inactive
CNC1(c2ccccc2Cl)CCCCC1=O (stereo not drawn),–,inactive,inactive,–,inactive,–,inactive,inactive,inactive,inactive

Structure (SMILES),Potency [1],Potency [2],Potency [3],Potency [4],Potency [5],Potency [6],Potency [7],Potency [8],Potency [9],Potency [10]
F/C(COc1ccc2c(c1)[nH]c1ccccc12)=C1/CN2CCC1CC2,11.2 µM (active),–,–,11.2 µM (active),–,–,inactive,–,–,inactive
N#CC(C#N)=Cc1cc(O)c(O)c(O)c1,–,10 µM (active),8.91 µM (active),–,13.5 µM (active),15.1 µM (active),–,–,13.5 µM (active),–
CCC(C)(S(=O)(=O)CC)S(=O)(=O)CC,inactive,inactive,inactive,inactive,inactive,inactive,inactive,inactive,inactive,inactive
CC12NC(Cc3ccccc31)c1ccccc12 (stereo not drawn),–,inactive,–,–,inactive,–,inactive,–,inactive,inactive
O=C1CN=C(c2ccccc2)c2cc(Cl)ccc2N1CC1CC1,inactive,inactive,inactive,inactive,inactive,inactive,inactive,–,inactive,inactive
CCC1(CC)C(=O)NC(=O)N(C)C1=O,inactive,inactive,inactive,inactive,inactive,inactive,inactive,inactive,inactive,inactive
[O]=[Cr](=[O])([OH])[O][Cr](=[O])(=[O])[OH],inactive,inactive,inactive,inactive,inactive,inactive,inactive,inactive,inactive,inactive
O=c1c2ccccc2[se]n1-c1ccccc1,inactive,inactive,–,–,inactive,–,inactive,inactive,–,inactive
Cc1sc2ccccc2c1CC1=NCCN1,inactive,inactive,inactive,–,inactive,inactive,inactive,inactive,inactive,inactive
CN1C2CCC1CC(OC(c1ccccc1)c1ccc(Cl)cc1)C2 (stereo not drawn),8.91 µM (active),11.2 µM (active),12.6 µM (active),4.47 µM (active),–,10.7 µM (active),–,12 µM (active),15.1 µM (active),10.7 µM (active)
C[CH2][Hg][S]c1ccccc1C(=O)O,2 µM (active),3.98 µM (active),2 µM (active),3.55 µM (active),4.78 µM (active),3.01 µM (active),4.26 µM (active),–,4.26 µM (active),1.51 µM (active)
CCC1(c2ccccc2)C(=O)NC(=O)N(C)C1=O (stereo not drawn),inactive,inactive,inactive,–,inactive,inactive,inactive,inactive,inactive,–
N#CN,inactive,inactive,inactive,inactive,inactive,inactive,inactive,inactive,inactive,inactive
CCC1(C)CC(=O)NC(=O)C1,–,inactive,inactive,inactive,inactive,inactive,inactive,inactive,inactive,inactive
CCOP(=O)(OCC)O/C(=C/Cl)c1ccc(Cl)cc1Cl,inactive,inactive,–,inactive,inactive,–,inactive,–,–,–
CC1CCC(C(C)C)C(OC(=O)c2ccccc2N)C1 (stereo not drawn),–,inactive,inactive,inactive,inactive,inactive,inactive,inactive,inactive,inactive
CNC(=O)Oc1ccccc1C(=O)Nc1ccccc1,–,inactive,inactive,–,inactive,–,inactive,inactive,inactive,–
Oc1cccc[c]1[Hg][Cl],10 µM (active),12.6 µM (active),7.94 µM (active),10 µM (active),15.1 µM (active),–,–,–,9.53 µM (active),10.7 µM (active)
CCOc1ccc2c3c1O[C@H]1[C@@H](O)C=C[C@H]4[C@@H](C2)N(C)CC[C@@]341,inactive,inactive,inactive,inactive,inactive,–,inactive,–,–,–
CCC1(c2ccccc2)C(=O)NC(=O)N(C(=O)c2ccccc2)C1=O (stereo not drawn),inactive,inactive,inactive,–,inactive,inactive,inactive,inactive,inactive,inactive
